# Data as given in PubChem BioAssay (NCATS).
# Several values for one entry are separate records, joined by “and”; a condition that tells them apart may be missing. Identical values can stand only once. Inconclusive results are not listed. Entries that show only a call come without a potency. Activity calls are given as the source filed them. Unless noted, calls come from the whole dose curve; as a rule, active = well fitted curve in the direction sought with a large enough effect; inconclusive = small, poorly fitted or top-dose-only effect, or another doubt; inactive = no such curve, though single readings can be large; an effect the other way counts as inactive or inconclusive.
# Experiments:
# [1] = U-118MG Cancer Cell Toxicity qHTS against the NCATS CANVASS Library (AID 1347351); note: potency is the fitted concentration of half-maximal effect
# Method in brief: (§1)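 Viability was assessed by adding CellTiter-Glo reagent to treated cultures and reading luminescence after 15min at room temperature. Treatment lasted 72 h at 37 degrees C/5% CO2, using an 11-point series on 1000 cells/well.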
# [2] = COV-362 Cancer Cell Toxicity qHTS against the NCATS CANVASS Library (AID 1347352)
# Method in brief: (§2)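 Toxicity was measured as CellTiter-Glo luminescence after 72 h exposure to an 11-point compound series. Compound was added to 1000 cells/well 4 h after seeding.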
# [3] = qHTS for H2AX Agonists against the NCATS CANVASS Library (AID 1347378);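 note: phospho-H2AX S139 level in CHO-K1 lysates by TR-FRET emission ratio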; note: potency is the fitted concentration of half-maximal effect
# Method in brief: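 Following overnight seeding, CHO-K1 cells are incubated with a concentration series of compound for 3 hr at 37C (final DMSO 0.76%). Cells are then lysed, detection antibodies added, and emission ratio 665/620 nm recorded after 24 hr at room temperature.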
# [4] = HPAF-II Cancer Cell Toxicity qHTS against the NCATS CANVASS Library (AID 1347346); note: nearly all actives have a fitted effect of over 55% in size; note: potency is the fitted concentration of half-maximal effect
# Method in brief: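 Cytotoxicity read-out was CellTiter-Glo luminescence after 72 h at 37 degrees C exposure of HPAF-II cells (1000/well) to compounds in an 11-point titration.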
# [5] = Panc-1005 Cancer Cell Toxicity qHTS against the NCATS CANVASS Library (AID 1347349); note: nearly all actives have a fitted effect of over 60% in size; note: potency is the fitted concentration of half-maximal effect
# Method in brief: as §1
# [6] = HEK-293 Cancer Cell Toxicity qHTS against the NCATS CANVASS Library (AID 1347355); note: potency is the fitted concentration of half-maximal effect; nearly all actives have a fitted effect of over 65% in size
# Method in brief: as §2
# [7] = KB-8-5-11 Cancer Cell Toxicity qHTS against the NCATS CANVASS Library (AID 1347364); note: nearly all actives have a fitted effect of over 75% in size; note: potency is the fitted concentration of half-maximal effect
# Method in brief: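 Viability read as CellTiter-Glo luminescence after 72 h at 37 °C, 5% CO2. 11-point compound series on 500 KB-8-5-11 cells/well in DMEM/10% FBS. Follow-up plating included 1 uM tariquidar in the medium.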
# [8] = SDT Cancer Cell Toxicity qHTS against the NCATS CANVASS Library (AID 1347365); note: nearly all actives have a fitted effect of over 60% in size; note: potency is the fitted concentration of half-maximal effect
# Method in brief: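 Cytotoxicity taken from CellTiterGlo ATP luminescence after 72 hr at 37C, 5% CO2. Canine glioma line SDT, 500 cells/well, treated at 11 concentrations; bortezomib dose series as control.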
# [9] = MCF7 Cancer Cell Toxicity qHTS against the NCATS CANVASS Library (AID 1347369)
# Method in brief: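 Cytotoxicity is measured by ATP content: MCF7 cells at 500 per well receive an 11-point compound series and, after 72 hr at 37C, are lysed with CellTiterGlo for luminescence.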
# [10] = qHTS for Antimalaria activity screened against the NCATS CANVASS Library (AID 1347380); note: nearly all actives have a fitted effect of over 40% in size; note: potency is the fitted concentration of half-maximal effect;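 for activity change, negative = inhibition: Plasmodium falciparum strain Dd2 asexual parasites grown in red blood cells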
# Method in brief: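 SYBR Green fluorescence at 485/535 nm was read 18 hr after lysis. This followed a 72 hr incubation at 37C in 5% O2, 5% CO2 of Dd2-infected erythrocytes (0.3% parasitemia, 2.5% final hematocrit) with compounds titrated over 11 concentrations.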
# [11] = Secretion counterscreen for inhibitors of the SERCaMP assay screened against the NCATS CANVASS Library (AID 1347390);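 note: light from luciferase secreted into medium read as a measure of general secretion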; note: potency is the fitted concentration of half-maximal effect
# Method in brief: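 Counterscreen identifying compounds that disrupt secretion, using SH-SY5Y cells with a constitutively secreted Gaussia luciferase reporter. A 20 h compound exposure (top 77 uM) precedes luminescent detection with coelenterazine.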
# [12] = Vero-766 cells viability qHTS against the NCATS CANVASS Library: Counterscreen for Zika virus inhibition assay (AID 1347394); note: nearly all actives have a fitted effect of over 60% in size; note: potency is the fitted concentration of half-maximal effect
# Method in brief: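 This cytotoxicity counterscreen uses African green monkey Vero 766 cells in the absence of Zika virus. Compounds are incubated with cells for 72 h, and ATP-based luminescence reports viability.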
# [13] = OV-SAHO Cancer Cell Toxicity qHTS against the NCATS CANVASS Library (AID 1347348); note: nearly all actives have a fitted effect of over 55% in size; note: potency is the fitted concentration of half-maximal effect
# Method in brief: as §1
# [14] = qHTS for Activators of p53 Stress Response Pathway screened against the NCATS CANVASS Library (AID 1347388); note: potency is the fitted concentration of half-maximal effect
# Method in brief: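 p53RE-bla HCT-116 cells (4000/well) were plated 5 h at 37C, exposed to compounds for 16 h at 37C over an 11-point concentration series, then loaded with CCF4 for 2 h at room temperature; 460/530 nm emission ratio read.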
# [15] = Viability qHTS for inhibitors of the SERCaMP assay screened against the NCATS CANVASS Library (AID 1347400); note: nearly all actives have a fitted effect of over 70% in size; note: potency is the fitted concentration of half-maximal effect
# Method in brief: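 CellTiter-Glo luminescence measured cytotoxicity after 48 h at 37C of compound treatment (11-point series). Cells were SH-SY5Y-GLuc SERCaMP MJH297 derivatives, seeded at 1000 per well 4 h beforehand.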
# [16] = UWB1.289 Cancer Cell Toxicity qHTS against the NCATS CANVASS Library (AID 1347347); note: nearly all actives have a fitted effect of over 60% in size; note: potency is the fitted concentration of half-maximal effect
# Method in brief: as §1
# [17] = target: Calcium and integrin-binding protein 1 (Homo sapiens) (UniProt Q99828); assay: Primary qHTS for Identification of Calcium Integrin Binding Protein 1 (CIB1) Competitor (AID 1508620);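 note: GST tagged CIB1 binding a fluorescein labelled alphaIIb integrin peptide tracer; top concentration of the series differs between compounds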
# Method in brief: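 Fluorescence polarization competition: CIB1-GST (1 uM final) preincubated with compound 15 min at room temperature, then FITC-labeled alphaIIb peptide (100 nM final) added for another 15 min. Polarization read at Ex 480/Em 540.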
# [18] = qHTS profiling for inhibitors of Plasmodium falciparum proliferation (AID 504749); note: potency is the fitted concentration of half-maximal effect; for all read-outs here: nearly all actives have a fitted effect of over 60% in size; conditions: P. falciparum in erythrocytes, SYBR Green DNA, 72 h; for activity, negative = inhibition: at 28.7 µM (top of the series)
# Method in brief: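 Quantitative HTS: compounds pinned into medium, infected erythrocytes added (0.3% parasitemia, 2.5% hematocrit), 72 h culture at 37 C under 5% CO2. Saponin/Triton lysis with SYBR Green I, overnight RT, then fluorescence read.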
# [19] = NCATS anti-infectives library activity on the primary C. elegans qHTS viability assay (AID 1745855; calls by dose curve; note: potency is the fitted concentration of half-maximal effect)
# Method in brief: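 GFP read-out by 488 nm laser cytometry at day 0, 3 and 7, gated on object perimeter, area and peak intensity, scored viability of PE254-GFP-FLuc worms exposed to compound in S medium with bacterial capsules at 21 °C.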
# [20] = qHTS Assay for Lipid Storage Modulators (AID 1519; calls by dose curve); conditions: Drosophila S3 cells, BODIPY lipid droplet/cell ratio, laser cytometry, cells loaded with oleic acid; for activity change, negative = inhibition: at 57.5 µM (top of the series)
# Method in brief: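 Cells seeded at 5,000 per well were treated with compounds over a concentration series and loaded with oleic acid (400 uM, as added). Lipid droplet fluorescence (488 nm excitation, 500-530 nm channel) was read by laser-scanning cytometry and normalized to 20 uM Triacsin C.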
# [21] = measured here: cell count channel max response
# [22] = measured here: lipid channel max response
# Sequence of Calcium and integrin-binding protein 1 (Homo sapiens) (Q99828 whole entry, looked up): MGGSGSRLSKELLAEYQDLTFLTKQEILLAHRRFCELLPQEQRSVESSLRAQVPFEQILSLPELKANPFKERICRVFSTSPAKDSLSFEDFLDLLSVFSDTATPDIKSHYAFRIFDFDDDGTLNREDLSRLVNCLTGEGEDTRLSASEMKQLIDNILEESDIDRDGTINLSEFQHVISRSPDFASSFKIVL
compound,measurement,setting,value
C[C@H]1CCC2(OC1)O[C@H]1C[C@H]3[C@@H]4CC(=O)[C@]5(O)C[C@H](O)CC[C@@]5(C)[C@H]4CC[C@@]3(C)[C@H]1[C@H]2C (stereo partly specified),Potency,[1],inactive
same,Potency,[2],inactive
same,Potency,[3],inactive
C/C(=C\[C@H](C)C(=O)/C=C/CC1CC(=O)NC(=O)C1)[C@@H]1OC(=O)CCCC/C=C/[C@H](O)[C@@H](O)[C@@H]1C,Potency,[4],18.8 µM (active)
same,Potency,[5],14.9 µM (active)
same,Potency,[6],23.5 µM (active)
same,Potency,[7],inactive
same,Potency,[8],13.2 µM (active)
same,Potency,[9],inactive
same,Potency,[3],inactive
same,Potency,[10],inactive
same,Potency,[11],inactive
same,Potency,[12],inactive
CN1CCc2cc3c(c4c2C1(C)C(=O)c1cc(O)ccc1-4)OCO3 (stereo unspecified),Potency,[6],18.7 µM (active)
same,Potency,[7],23.5 µM (active)
same,Potency,[8],1.48 µM (active)
same,Potency,[3],inactive
same,Potency,[12],inactive
C/C=C/c1cc2c(c(=O)o1)C(=O)[C@@H](O)[C@H](C)O2,Potency,[13],16.7 µM (active)
same,Potency,[5],13.3 µM (active)
same,Potency,[1],inactive
same,Potency,[8],10.5 µM (active)
same,Potency,[9],inactive
same,Potency,[10],inactive
same,Potency,[14],37.1 µM (active)
same,Potency,[12],inactive
same,Potency,[15],34 µM (active)
CC[C@@H](c1cc(OC)c(OC)cc1OC)[C@H](C)[C@@H](/C(C)=C/c1cc(OC)c(OC)cc1OC)c1cc(OC)c(OC)cc1OC,Potency,[16],inactive
same,Potency,[1],inactive
same,Potency,[2],inactive
same,Potency,[6],16.6 µM (active)
same,Potency,[8],inactive
same,Potency,[9],inactive
same,Potency,[10],747 nM (active) and 1.88 µM (active)
same,Potency,[14],inactive
same,Potency,[12],inactive
same,Potency,[15],inactive
COc1cc(C2C3=C(Cc4cc5c(cc42)OCO5)C(=O)OC3)cc(OC)c1OC (stereo unspecified),Potency,[8],0.118 µM (active)
same,Potency,[3],inactive
same,Potency,[10],9.41 µM (active)
same,Potency,[12],0.186 µM (active)
same,Potency,[15],0.0604 µM (active)
COc1cc2oc3ccccc3c(=O)c2cc1OC,Potency,[16],inactive
same,Potency,[13],inactive
same,Potency,[5],inactive
same,Potency,[1],30.6 µM (active)
same,Potency,[2],inactive
same,Potency,[9],inactive
same,Potency,[10],0.0049 µM (active)
same,Potency,[11],inactive
same,Potency,[15],inactive
CC[C@@H]1[C@H](C)[C@H](c2cc(OC)c(OC)cc2OC)[C@@H](C)[C@H](c2cc(OC)c(OC)cc2OC)[C@]12C=C(OC)C(=O)C=C2OC,Potency,[4],18.8 µM (active)
same,Potency,[6],26.4 µM (active)
same,Potency,[10],2.98 µM (active)
same,Potency,[12],20.9 µM (active)
C=C1C(=O)O[C@H]2[C@H]1CCC(C)=C1CC[C@@](C)(O)[C@@H]12,Potency,[16],18.8 µM (active)
same,Potency,[13],18.8 µM (active)
same,Potency,[5],16.8 µM (active)
same,Potency,[6],9.35 µM (active)
same,Potency,[7],23.5 µM (active)
same,Potency,[8],26.4 µM (active)
same,Potency,[3],27.3 µM (active)
same,Potency,[14],inactive
same,Potency,[11],34.3 µM (active)
same,Potency,[12],inactive
same,Potency,[15],42.8 µM (active)
CC1=C(C)C(=O)OC(C(C)C2(O)CCC3C4C5OC5C5(O)CC=CC(=O)C5(C)C4CCC32C)C1 (stereo unspecified),Potency,[4],inactive
same,Potency,[1],inactive
same,Potency,[7],inactive
same,Potency,[8],13.2 µM (active)
same,Potency,[9],inactive
same,Potency,[3],inactive
same,Potency,[14],inactive
same,Potency,[12],inactive
O=C1CC(c2ccc(O)cc2)Oc2cc(O)ccc21 (stereo unspecified),Potency,[4],inactive
same,Potency,[5],inactive
same,Potency,[1],inactive
same,Potency,[2],inactive
same,Potency,[7],inactive
same,Potency,[9],inactive
same,Potency,[3],inactive
same,Potency,[10],inactive
same,Potency,[14],inactive
same,Potency,[11],inactive
same,Potency,[12],inactive
same,Potency,[15],inactive
O=C(CCCc1ccc2cccnc2n1)NCc1cc(-c2ccc(F)c(C(F)(F)F)c2)no1,Potency,[17],inactive
C[C@@H]1CC(=O)Nc2cccc(-c3cnn(C(C)(C)C)c3)c2N1,Potency,[17],inactive
Cc1ccc(-n2c(C)cc(-c3nnc4n3CCCCC4)c2C)cc1,Potency,[17],inactive
C[C@@]12C(=O)OC(=O)[C@]1(C)[C@H]1CC[C@@H]2O1,Potency,[18]; parasite line A,3.98 µM (active)
same,Potency,[18]; parasite line B,3.16 µM (active)
COc1ccc(-n2cnc3cc(C(=O)N4CCCCC4)ccc32)cc1,Potency,[17],inactive
O=C(O)c1ccc(O)c2ncccc12,Potency,[17],inactive
Clc1cccc(-c2ccc(-c3nnc(CCCc4ccc5cccnc5n4)o3)cc2)c1,Potency,[17],inactive
CCC[C@H](NC(=O)/C(C#N)=C/c1cccc(Br)n1)c1ccccc1,Potency,[19],4.09 µM (active)
CN(Cc1ccccc1)C(=O)c1ccc(S(=O)(=O)Nc2ccccc2)cc1,Potency,[17],inactive
CC(/C=C1\SC(=S)N(CC(=O)O)C1=O)=C\c1ccccc1,"activity, negative = inhibition",[18]; parasite line A,-3.63% (inactive)
Cc1c(-c2cnccn2)ssc1=S,Potency,[19],inactive
COC1=C(OC)C(=O)C(C/C=C(\C)CC/C=C(\C)CC/C=C(\C)CC/C=C(/C)CC/C=C(\C)CC/C=C(\C)CC/C=C(\C)CC/C=C(\C)CC/C=C(\C)CCC=C(C)C)=C(C)C1=O,"activity change, negative = inhibition",[20],8.3% (inactive)
same,max response,[20]; [21],17.1%
same,max response,[20]; [22],27.6%
C=C1CCC2[C@](C)(CO)C(O)CC[C@]2(C)C1C/C=C1/C(=O)OCC1O (stereo partly specified),"activity change, negative = inhibition",[20],2.99% (inactive)
same,max response,[20]; [21],11%
same,max response,[20]; [22],17.4%
same,"activity, negative = inhibition",[18]; parasite line A,-24.6% (inactive)
same,"activity, negative = inhibition",[18]; parasite line B,-25.9% (inactive)
CC(=O)N1c2ccc(-c3ccc(C(=O)O)cc3)cc2[C@H](Nc2ccc(Cl)cc2)C[C@@H]1C,Potency,[19],23 µM (active)
COc1ccnc2[nH]cc(C(=O)C(=O)N3CCN(C(=O)c4ccccc4)C[C@H]3C)c12,Potency,[19],inactive
C[C@H]1CC2[C@@H]3CCC4=CC(=O)C=C[C@]4(C)[C@@]3(F)[C@@H](O)C[C@]2(C)[C@@]1(O)C(=O)CO (stereo partly specified),"activity change, negative = inhibition",[20],-0.272% (inactive)
same,max response,[20]; [21],-0.0442%
same,max response,[20]; [22],0.965%
